# Test results as given in ChEMBL document CHEMBL3988442, “University of Dundee, Small-Polar-MMV Screening Library” (2021).
# Target: T1, Arginase-2, mitochondrial (Homo sapiens) (UniProt P78540)
# T1 sequence (whole entry): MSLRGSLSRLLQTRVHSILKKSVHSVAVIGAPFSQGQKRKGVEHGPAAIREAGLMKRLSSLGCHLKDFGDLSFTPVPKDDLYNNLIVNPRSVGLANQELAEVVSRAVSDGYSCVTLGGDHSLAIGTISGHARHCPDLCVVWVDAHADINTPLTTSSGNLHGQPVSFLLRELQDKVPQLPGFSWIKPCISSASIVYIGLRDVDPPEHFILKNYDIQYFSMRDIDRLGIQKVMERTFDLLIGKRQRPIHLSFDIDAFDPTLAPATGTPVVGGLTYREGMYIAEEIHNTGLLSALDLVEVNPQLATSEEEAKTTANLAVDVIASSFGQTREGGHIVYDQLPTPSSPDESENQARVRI
# Assay: in vitro enzyme assay to detect the production of urea directly proportional to the activity of Arginase II
# Format: functional
# Set-up: scale not given: in the data most compounds retested in dose-response had high values
# Details: 33.3 µM
row,SMILES,Percent Effect
1,N#CC1(C(=O)N2CCN(Cc3ccon3)CC2)CCC1,9.89%
2,Cc1ccc2c(c1)c(CNC(=O)C1CC(=O)N(C3CCCC3)C1)nn2C (stereo not given),-1.43%
3,CCOc1cc(C)nc(N2CCN(Cc3nccn3C)CC2)n1,12.4%
4,CCN(CC)C(=O)CCNC(=O)N1CCC(c2ccccc2)C1 (stereo not given),-4.29%
5,CCN1CCOC(CNCc2ccccc2OCC(=O)N(C)C)C1 (stereo not given),-2.88%
6,CC(NCc1ccc(Cl)o1)c1nnc2n1CCCC2 (stereo not given),11.2%
7,Cc1ccc(NC(=O)Cn2cc(I)cn2)cc1,-1.32%
8,CC(C)c1nnc2n1CCN(C(=O)CN1Cc3ccccc3C1=O)C2,-0.383%
9,O=C(c1ccc(Cl)c(Cl)c1)N1CCCC(n2cncn2)C1 (stereo not given),6.47%
10,O=C1COc2cc(C(=O)NS(=O)(=O)c3ccccc3F)ccc2N1,-3.6%
11,CN(C)[C@@H]1CCN(c2ncccn2)[C@H]1Cc1ccncc1,1.38%
12,O=C([C@H]1CCCO1)N1CCc2ncnc(NC3CC3)c2CC1,5%
13,c1ccc(-c2nnc(CNCCn3cccn3)o2)cc1,3.04%
14,CC(C)c1nc2c(n1C)CCN(Cc1nc(-c3cccs3)no1)C2,-1.66%
15,COCCN1CC[C@@H]2OC[C@H](C(=O)NCc3cccs3)C[C@@H]2C1,1.59%
16,O=C(NCc1ccc(F)cc1)N1CCC(C2OCCO2)CC1,-8.28%
17,CN(Cc1nnc(C2CC2)n1C)C1CCN(Cc2ccc(F)cc2)C1 (stereo not given),-8.02%
18,CN(C(=O)c1cccc2[nH]ncc12)C1CCN(c2ccccn2)CC1,-3.16%
19,Cc1nnc(N2CCC(CN(C)C(C)C)CC2)c(C#N)c1C,-4%
20,Cc1cc(-c2nnc(SCC(=O)O)n2C(C)c2ccccc2)nn1C (stereo not given),1.77%

row,SMILES,Percent Effect
1,CC(C)OCc1ncn2c1CN(Cc1ccc(F)cc1)CCC2,-6.05%
2,Fc1cnc(N2C[C@H]3CCC[C@@]3(COc3ccccn3)C2)nc1,-1.94%
3,CCS(=O)(=O)N1CCC2(CCCN(Cc3cc(OC)ccc3F)C2)C1 (stereo not given),0.883%
4,COC(=O)c1ccc(C(=O)NS(=O)(=O)c2cncc(Br)c2)cc1,-0.952%
5,COc1c(CNC(c2nccn2C)C(C)C)c(C)nn1C (stereo not given),-2.68%
6,CC(C)c1nc(CN(C)CC2CCN(CCO)CC2)no1,2.86%
7,c1ccc2c(N3CCCC3Cn3cccn3)ncnc2c1 (stereo not given),2.77%
8,CCOc1ccc(N2CCCN=C2NC(=O)c2ccccc2C)cc1,-5.52%
9,Cc1csc(N2CCN(C(=O)CCc3ccccn3)CC2)n1,-12.8%
10,COc1ccc(Cc2nnc(SC)o2)cc1OC,-1.56%
11,Cn1ncc2c(NCCOc3ccc(F)cc3)nc(C3CCCC3)nc21,2.27%
12,COCC1c2c(cnn2C)CCN1Cc1ccoc1 (stereo not given),-1.67%
13,CC(=O)Nc1nc(CN2CCCCC2Cn2cccn2)cs1 (stereo not given),-1.18%
14,O=C(NCC1CC1)c1nc(COc2ccc3c(c2)OCO3)no1,-5.46%
15,Cc1nccc(-c2cccc(NCC(=O)N3CCNC3=O)c2)n1,-1.44%
16,Cc1ccc(CN2CC3(CCN(C(=O)c4cscn4)C3)C2)s1,3.19%
17,CCCc1nc(CN2CCOC(Cn3cncn3)C2)no1 (stereo not given),3.23%
18,Cc1nn(C)c(C)c1CNC1CCOc2ccccc21 (stereo not given),-1.74%
19,Cc1noc2nc(C3CCN(Cc4cccnc4)CC3)cc(C(F)F)c12,-1.16%
20,COc1cc(OC)c(C2Nc3cc(Cl)ccc3C3=NCCN32)cc1OC (stereo not given),-3.5%
